{
  "source": "the supplement of paper PMC8728848",
  "binders": {"B1": {"name": "MGL (Homo sapiens), Q8IUN9 (protein)", "chain": "MTRTYENFQYLENKVKVQGFKNGPLPLQSLLQRLCSGPCHLLLSLGLGLLLLVIICVVGFQNSKFQRDLVTLRTDFSNFTSNTVAEIQALTSQGSSLEETIASLKAEVEGFKQERQAGVSELQEHTTQKAHLGHCPHCPSVCVPVHSEMLLRVQQLVQDLKKLTCQVATLNNNASTEGTCCPVNWVEHQDSCYWFSHSGMSWAEAEKYCQLKNAHLVVINSREEQNFVQKYLGSAYTWMGLSDPEGAWKWVDGTDYATGFQNWKPGQPDDWQGHGLGGGEDCAHFHPDGRWNDDVCQRPYHWVCEAGLGQTSQESH"}},
  "test_in_all_cases": "glycan array binding signal (z-score within array); higher = stronger binding",
  "details_in_all_cases": "glycan notation: IUPAC condensed, linker removed",
  "key": {"[1]": {"biological_target": "Gal(b1-4)GlcNAc(b1-3)Gal(b1-4)GlcNAc", "in_short": "(§1)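 The binding signal is a Z-score computed within each array. Data were drawn from 3228 arrays in the Consortium for Functional Glycomics database, restricted to those with a known protein sequence. Scores were averaged over arrays of the same protein sequence at different concentrations or buffers, and over linkers, and negative values can be taken as non-binding.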"}, "[2]": {"biological_target": "Gal(b1-4)GlcNAc(b1-6)GalNAc", "in_short": "as §1"}, "Gal3S6S(b1-4)GlcNAc6S": {"biological_target": "Gal3S6S(b1-4)GlcNAc6S", "in_short": "as §1"}, "GalNAc(a1-3)GalNAc": {"biological_target": "GalNAc(a1-3)GalNAc", "in_short": "as §1"}, "[3]": {"biological_target": "GalNAc(a1-3)GalNAc(b1-3)Gal(a1-4)Gal(b1-4)GlcNAc", "in_short": "as §1"}, "GalNAc(b1-3)Gal": {"biological_target": "GalNAc(b1-3)Gal", "in_short": "as §1"}, "[4]": {"biological_target": "GalNAc(b1-3)Gal(a1-6)Gal(b1-4)Glc", "in_short": "as §1"}, "[5]": {"biological_target": "GalNAc(b1-4)GlcNAc(b1-2)Man", "in_short": "as §1"}, "GalNAc(b1-4)GlcNAc6S": {"biological_target": "GalNAc(b1-4)GlcNAc6S", "in_short": "as §1"}, "GlcNAc(b1-4)GlcNAc": {"biological_target": "GlcNAc(b1-4)GlcNAc", "in_short": "as §1"}, "[6]": {"biological_target": "GlcNAc(b1-4)GlcNAc(b1-4)GlcNAc", "in_short": "as §1"}, "GlcNAc(b1-6)GalNAc": {"biological_target": "GlcNAc(b1-6)GalNAc", "in_short": "as §1"}, "Kdn(a2-6)Gal(b1-4)GlcNAc": {"biological_target": "Kdn(a2-6)Gal(b1-4)GlcNAc", "in_short": "as §1"}, "[7]": {"biological_target": "Neu5Ac(a2-3)Gal(b1-3)GalNAc", "in_short": "as §1"}, "[8]": {"biological_target": "Neu5Ac(a2-3)Gal(b1-3)GlcNAc(b1-4)Gal(b1-4)Glc", "in_short": "as §1"}, "[9]": {"biological_target": "Neu5Ac(a2-3)Gal(b1-4)GlcNAc(b1-3)Gal(b1-4)GlcNAc", "in_short": "as §1"}, "[10]": {"biological_target": "Neu5Ac(a2-3)Gal(b1-4)GlcNAc(b1-3)[Neu5Ac(a2-3)Gal(b1-4)GlcNAc(b1-6)]GalNAc", "in_short": "as §1"}, "[11]": {"biological_target": "Neu5Ac(a2-3)Gal(b1-4)GlcNAc6S", "in_short": "as §1"}, "[12]": {"biological_target": "Neu5Ac(a2-8)Neu5Ac(a2-3)Gal(b1-3)GalNAc(b1-4)[Neu5Ac(a2-8)Neu5Ac(a2-3)]Gal(b1-4)Glc", "in_short": "as §1"}, "[13]": {"biological_target": "Neu5Ac(a2-8)Neu5Ac(a2-3)Gal(b1-4)GlcNAc", "in_short": "as §1"}, "[14]": {"biological_target": "Neu5Ac(a2-8)Neu5Ac(a2-8)Neu5Ac(a2-8)Neu5Ac(a2-3)[GalNAc(b1-4)]Gal(b1-4)Glc", "in_short": "as §1"}, "[15]": {"biological_target": "Neu5Gc(a2-8)Neu5Ac(a2-3)Gal(b1-4)GlcNAc", "in_short": "as §1"}, "[16]": {"biological_target": "Neu5Gc(a2-8)Neu5Gc(a2-6)Gal(b1-4)GlcNAc", "in_short": "as §1"}},
  "note": "Only a selection was taken, and the strongest signals are over-represented in it overall.",
  "data": [
    {"binder": "B1", "values": [
      {"measurement": "glycan array binding signal (z-score)", "setting": "[1]", "result": -0.242},
      {"measurement": "glycan array binding signal (z-score)", "setting": "[2]", "result": 4.14},
      {"measurement": "glycan array binding signal (z-score)", "setting": "Gal3S6S(b1-4)GlcNAc6S", "result": -0.242},
      {"measurement": "glycan array binding signal (z-score)", "setting": "GalNAc(a1-3)GalNAc", "result": 0.346},
      {"measurement": "glycan array binding signal (z-score)", "setting": "[3]", "result": 0.634},
      {"measurement": "glycan array binding signal (z-score)", "setting": "GalNAc(b1-3)Gal", "result": 3.3},
      {"measurement": "glycan array binding signal (z-score)", "setting": "[4]", "result": 3.77},
      {"measurement": "glycan array binding signal (z-score)", "setting": "[5]", "result": 3.9},
      {"measurement": "glycan array binding signal (z-score)", "setting": "GalNAc(b1-4)GlcNAc6S", "result": 4.05},
      {"measurement": "glycan array binding signal (z-score)", "setting": "GlcNAc(b1-4)GlcNAc", "result": -0.243},
      {"measurement": "glycan array binding signal (z-score)", "setting": "[6]", "result": -0.253},
      {"measurement": "glycan array binding signal (z-score)", "setting": "GlcNAc(b1-6)GalNAc", "result": 4.7},
      {"measurement": "glycan array binding signal (z-score)", "setting": "Kdn(a2-6)Gal(b1-4)GlcNAc", "result": -0.245},
      {"measurement": "glycan array binding signal (z-score)", "setting": "[7]", "result": -0.241},
      {"measurement": "glycan array binding signal (z-score)", "setting": "[8]", "result": -0.251},
      {"measurement": "glycan array binding signal (z-score)", "setting": "[9]", "result": -0.238},
      {"measurement": "glycan array binding signal (z-score)", "setting": "[10]", "result": -0.527},
      {"measurement": "glycan array binding signal (z-score)", "setting": "[11]", "result": -0.244},
      {"measurement": "glycan array binding signal (z-score)", "setting": "[12]", "result": -0.243},
      {"measurement": "glycan array binding signal (z-score)", "setting": "[13]", "result": -0.259},
      {"measurement": "glycan array binding signal (z-score)", "setting": "[14]", "result": 3.54},
      {"measurement": "glycan array binding signal (z-score)", "setting": "[15]", "result": -0.237},
      {"measurement": "glycan array binding signal (z-score)", "setting": "[16]", "result": -0.246}
    ]}
  ]
}
